Among all 65,000 compounds or so, about 2,100 (3.2%) showed an effect of 50% or more. The median lay at about -52%. Shown is part of a subset that was picked to be rich in strong results.
Each compound was assayed on Plasmodium falciparum (assay: Screen against P. falciparum Asexual Blood Stage (ABS), at 5uM). Settings: tested at 5 uM.
Format: functional, Dd2
For O=C(Cn1ccc2cc(Br)ccc21)NC[C@@H]1CCCN2CCCC[C@H]12, the INHIBITION was -14%.
O=C(NC1CCCN(CCCc2ccccc2)C1)C1=CCCCC1 (stereo unspecified) was tested, and the INHIBITION was 2.46%.
Compound Cc1ccc(N2CCCC(NCc3ccc(C)s3)C2)nn1 (stereo unspecified) has an INHIBITION of -34.1%.
CCCNS(=O)(=O)Cc1ccc(Br)cc1 showed an INHIBITION of -14.1%.
CC(=O)N1CCC(NCc2cccnc2N(C)Cc2ccccc2)CC1 was tested, and the INHIBITION was -57.8%.
With N#Cc1ccccc1CN1C[C@@H]2CC[C@H]1CN(C(=O)c1cccnc1)C2 the INHIBITION was -15.6%.
Compound Clc1ccc(C2(NCc3noc(C4CC4)n3)CCOCC2)cc1 has an INHIBITION of 3.57%.
For O=C(Nc1cccc(Cl)c1)c1nn(C2CCS(=O)(=O)C2)c2c1CCCC2 (stereo unspecified), the INHIBITION was 25.4%.
COc1cccc(Cn2c(C3CCNCC3)cc3cccnc32)c1 gave an INHIBITION of 66.1%.
In the case of CN(C)C1CCCN(Cc2cccc(Cn3cccn3)c2)CC1 (stereo unspecified), the INHIBITION is reported as 34%.
Cc1nc(NCCCn2cccn2)c2c(n1)c(C)nn2C was tested, and the INHIBITION was -54.6%.
COc1ccc2nc(C[C@@H]3C[C@@H](C(C)C)[C@H](CN)C=C3C)[nH]c2n1 gave an INHIBITION of 68.7%.
CCc1ccc(C(CNC(=O)c2c(C)noc2C)N(C)C)cc1 (stereo unspecified) gave an INHIBITION of -71.9%.
For COCC(=O)N1CCC2(CCN(Cc3ccccn3)CC2)CC1, the INHIBITION was -158%.
Compound CCCc1nc(C(C)(C)NC(=O)C2CC(=O)N(CC)C2)no1 (stereo unspecified) has an INHIBITION of -33.1%.
Compound Cc1n[nH]c(C)c1C1COCCN1C(=O)c1ccccc1 (stereo unspecified) has an INHIBITION of -119%.
CNc1nc(N2CCN(CC=C(C)C)C(CCO)C2)nc2c1CCC2 (stereo unspecified) was tested, and the INHIBITION was -7.97%.
Work on CN(Cc1ccccc1)C(=O)CCN1C[C@H](C2CC2)[C@@H](N(C)C)C1 yielded an INHIBITION of 51.9%.
O=C(NC1CCN(CC2CC2)C1)N1CCC(OC2CCCCC2)CC1 (stereo unspecified) showed an INHIBITION of 55%.
In the case of Cc1nc(N2CCCC2)nc2c1CN(C(C)C)CC2, the INHIBITION is reported as -36.3%.
COC(=O)c1sc2cccc(F)c2c1CNC(=O)C1CCOC1 (stereo unspecified) gave an INHIBITION of -5.44%.
For CCOCC(O)c1nc2c([nH]1)CC(C)(C)CNC2=O (stereo unspecified), the INHIBITION was -96.9%.
Work on CN(C)[C@@H]1C[C@@H](CO)N(C(=O)Nc2ccc(SC(F)(F)F)cc2)C1 yielded an INHIBITION of 7.77%.
In the case of Cc1cccc(OCCNC(=O)CN2CCCC2c2noc(C)n2)c1 (stereo unspecified), the INHIBITION is reported as 31.6%.
In the case of CO[C@H]1CN(C(=O)c2cn3cc(C)ccc3n2)CC[C@@]12CCCO2, the INHIBITION is reported as -142%.
With CCc1ccc(CN2CCC3(CC2)C(=O)N(C)CCN3CC2CC2)cc1 the INHIBITION was 68.9%.
Work on Cc1cccc(-c2ccc(C(=O)N3CCSCC3)c(=O)[nH]2)c1 yielded an INHIBITION of -14.2%.
Compound Cc1nnc(NCc2cccnc2OCC(F)(F)F)c(C#N)c1C has an INHIBITION of -46.2%.
Compound CCc1ccc2nc(C)cc(C(=O)N[C@@H]3CNC[C@H]3O)c2c1 has an INHIBITION of -22%.
With COCC1(C(=O)N[C@H]2CN(c3ccnc(C)c3)C[C@@H]2C2CC2)CCC1 the INHIBITION was -51.7%.
Work on CCN(Cc1ccncc1)c1cc(C2CCCNC2)nc(C)n1 (stereo unspecified) yielded an INHIBITION of -121%.
For O=S(=O)(Nc1ccc(Oc2ccc3c(c2)OCO3)cc1)N1CCCCC1, the INHIBITION was -59.9%.
N#Cc1cc(C#N)c(SCC(=O)Nc2ccc(F)cc2)nc1N showed an INHIBITION of 67.3%.
In the case of Cc1nn(C)c(N2CCCN(C)CC2)c1CNC(=O)CCC(C)C, the INHIBITION is reported as -12.6%.
For CC(C)CN1CCCC1c1ccc(C(=O)Nc2cc[nH]n2)s1 (stereo unspecified), the INHIBITION was 44.6%.
CC(C)N(Cc1ccc(C(=O)O)o1)C(C)C showed an INHIBITION of -21.6%.
O=C(c1cocn1)N1CC[C@H]2OCC[C@@]2(COc2ncccc2F)C1 was tested, and the INHIBITION was -34.6%.
For O=C(Cc1ccco1)N1CCC2(CCOCC2COCC2CC2)CC1 (stereo unspecified), the INHIBITION was -30.9%.
Cc1nc(CN(C)C2CCN(Cc3c(C)noc3C)C2)no1 (stereo unspecified) showed an INHIBITION of -19.4%.
COc1cc(NC2CCS(=O)(=O)CC2)ncn1 showed an INHIBITION of -119%.
CN1CCN(Cc2ccncc2)C(=O)C12CCN(c1nccs1)CC2 showed an INHIBITION of -78.4%.
Compound Cc1cccc(C(C(=O)NC(C)(C)CN2CCOCC2)N(C)C)c1 (stereo unspecified) has an INHIBITION of 32%.
With COCCC(=O)NC1CCN(CC2(c3cccc(F)c3)CCCC2)CC1 the INHIBITION was 69.1%.
Work on COc1ccc(C(=O)NCC(c2cccn2C)N2CCCC2)cc1OC (stereo unspecified) yielded an INHIBITION of 28%.
Cc1ccc(CC(=O)N2CCC(Nc3ccc(C)nn3)CC2)cn1 showed an INHIBITION of 18.7%.
Cc1cc(C)c(CCNC(=O)CN2CCCN(C(N)=O)CC2)c(C)c1 showed an INHIBITION of -67.4%.
CCOCC(O)CN1CCN(C(=O)c2ccc(OC)cc2)CC1 (stereo unspecified) was tested, and the INHIBITION was -24.3%.
CC(C)N(C)Cc1cnc2n1CCN(C(=O)c1cccs1)C2 gave an INHIBITION of 62.6%.
With COc1ccc(C2=CCN(C(=O)CN(CC(N)=O)C(C)C)CC2)cc1 the INHIBITION was -68.8%.
In the case of CN(Cc1cccnc1)[C@@H]1CN(c2ccccn2)[C@@H]2CCCO[C@H]12, the INHIBITION is reported as -39.4%.
Work on COc1cccc(CNCCNS(=O)(=O)Cc2ccccc2)c1 yielded an INHIBITION of 55.5%.
In the case of COc1ccccc1Oc1ncccc1CNC(=O)C1(C)CCCNC1 (stereo unspecified), the INHIBITION is reported as -45.9%.
For CCNC(=O)O[C@H]1COCCN(c2nc3ccccc3s2)C1, the INHIBITION was 54.8%.
With CCOc1ccc(Cl)cc1CNCCCn1ccnc1 the INHIBITION was 52.8%.
CCOCC1CN(C(=O)c2cccn2C)Cc2cnn(CC3CC3)c21 (stereo unspecified) was tested, and the INHIBITION was 57.8%.
For CC(=O)N1CCCC(c2ccc(Cc3ccccc3)cn2)C1 (stereo unspecified), the INHIBITION was 60.4%.
CC(C)c1noc(CN2CCC(c3nc4cc(Cl)ccc4o3)CC2)n1 was tested, and the INHIBITION was -72.4%.
In the case of CS(=O)(=O)NCCCN1CCCC1Cc1ccccc1 (stereo unspecified), the INHIBITION is reported as -29%.
O=C(Nc1cccc(N2CCCC2)c1)C1CCCN1c1nccs1 (stereo unspecified) gave an INHIBITION of -129%.
Cc1cc(NC(=O)C(C)N2CCN(c3ccc(C#N)cc3F)CC2)no1 (stereo unspecified) showed an INHIBITION of -124%.
CCN(CC)c1nc2ccsc2c(=O)n1CCC(=O)NC1CCCC1 showed an INHIBITION of -39.2%.
CC(CN1CCCCCC1)NCc1cc(-c2ccco2)on1 (stereo unspecified) showed an INHIBITION of 18%.
Work on CCC(=O)c1ccc(Br)cc1NN1c2cc(Br)ccc2C(=O)C1(C)OC (stereo unspecified) yielded an INHIBITION of 43.1%.
For CC(C)(CN1CCC(Cc2ccc(C(=O)O)cc2)C1)N1CCOCC1 (stereo unspecified), the INHIBITION was -29.2%.
O=C(NC1CCN(CC2CCCC2)C1)N1CCC(OCC2CC2)CC1 (stereo unspecified) showed an INHIBITION of 64.5%.
Cc1cccc2c1ccn2CCC(=O)Nc1c2c(nn1C)CSC2 showed an INHIBITION of -53.4%.
In the case of Cn1ccnc1C(NCc1ccc(Br)cc1)c1ccccc1 (stereo unspecified), the INHIBITION is reported as 52.2%.
Cc1cccc(C(=O)NC(CN2CCCC2=O)c2ccccc2)n1 (stereo unspecified) showed an INHIBITION of -161%.
Work on N#CCCN(C(=O)CN1CCCC1c1ccccc1Cl)c1ccccc1 (stereo unspecified) yielded an INHIBITION of 40.4%.
With CCc1nc(C2CCCN(C(=O)c3ccccc3F)C2)no1 (stereo unspecified) the INHIBITION was -49.5%.
With CCc1cnc(CNC(=O)NCCc2ccc(O)cc2)s1 the INHIBITION was -13.3%.
In the case of COc1ccccc1C(=O)N1CCNCC1C(N)=O (stereo unspecified), the INHIBITION is reported as -114%.
CCCC(C)NC1CCN(c2ccc(-n3ccnc3C)cc2)CC1 (stereo unspecified) was tested, and the INHIBITION was 52.3%.
COCCN1CCN(Cc2c(C)noc2C)Cc2cccnc21 was tested, and the INHIBITION was -19.1%.
For CN(Cc1ccncn1)C(=O)C1(Oc2ccc(Cl)cc2)CCNCC1, the INHIBITION was -74.1%.
Work on Cc1nc(C2(O)CCCNCC2)sc1CCOc1ccc(Cl)cc1 (stereo unspecified) yielded an INHIBITION of 61%.
N#Cc1cccc(OCCN2CCCC2C(=O)N2CCSCC2)c1 (stereo unspecified) gave an INHIBITION of 51.9%.
Cn1cc(C(=O)NCCc2ccc(OC3CCCC3)cc2)ccc1=O gave an INHIBITION of -53.4%.
In the case of CC(=O)c1ccc(OCC(=O)NS(=O)(=O)c2ccc(C)s2)cc1, the INHIBITION is reported as -93.5%.
For CC(c1cccs1)N(C)Cc1cnc(-c2ccccn2)nc1 (stereo unspecified), the INHIBITION was -132%.
COc1ccc(S(=O)(=O)C2CCN(C(=O)c3cc(C)cs3)CC2)cc1 was tested, and the INHIBITION was -23.3%.
Compound COc1ccc(F)c(CN2CCCC3(CCN(C4CCOCC4)C3)C2)c1 (stereo unspecified) has an INHIBITION of 3.41%.
Work on COCCNc1nnc(S(=O)(=O)CCC(C)(C)C#N)s1 yielded an INHIBITION of -77.6%.
With COCC(Nc1ncnc2c1CCNCC2)c1ccccn1 (stereo unspecified) the INHIBITION was -66.2%.
Compound CCN(CC)Cc1ccc(C(=O)NC2CCc3cc(Br)ccc32)o1 (stereo unspecified) has an INHIBITION of 47.7%.
For CC(C)N1CCC(C(=O)N2CCCN(c3ccccc3)CC2)CC1, the INHIBITION was -38.1%.
In the case of Cc1cc(F)ccc1S(=O)(=O)N1CCN(C)c2ccncc21, the INHIBITION is reported as 22.6%.
Cc1nc(C)c(C(=O)N2C[C@@H](C(=O)O)[C@H](C3CC3)C2)s1 showed an INHIBITION of -75.7%.
With Cc1cnn(CCNCc2ccc(OCc3noc(C)n3)cc2)c1 the INHIBITION was -14.8%.
Work on CN(C)c1cccc(C(=O)N2C[C@@H]3CC[C@H]2CN(C(=O)C2CCC2)C3)c1 yielded an INHIBITION of -111%.
With c1cnc(N2CCC3(COCc4cnc(-c5cccnc5)nc43)C2)nc1 (stereo unspecified) the INHIBITION was -78.5%.
COc1ccc(CN2C[C@H]3CC[C@@H](C2)N(Cc2snnc2C)C3)cc1 gave an INHIBITION of -6.34%.
Work on Cc1ccsc1C(Cc1ccccc1)NC(=O)CSCC(N)=O (stereo unspecified) yielded an INHIBITION of -9.21%.
Compound O=C(NC1CCCC1)c1ccnc(C2CCNCC2)c1 has an INHIBITION of -131%.
Work on CC(C)CCN1CCCC12Cc1ccccc1CNC2=O (stereo unspecified) yielded an INHIBITION of 51.7%.
Work on c1ncc2c(n1)CN(Cc1nc(-c3ccoc3)no1)CC2 yielded an INHIBITION of 58.7%.
In the case of O=C([C@H]1COC[C@H]2CN(C3CCCC3)C[C@H]21)N1CCCO1, the INHIBITION is reported as -99.5%.
CC(C)n1cc(C(=O)N2CCN(c3cccc(C(F)(F)F)c3)CC2)cn1 showed an INHIBITION of -46.5%.
In the case of CCn1cc2c(n1)CN(Cc1sccc1C)CC2COCC1CC1 (stereo unspecified), the INHIBITION is reported as -6.58%.
Work on COC(=O)c1cc(C(=O)N2CCCC(C)C2)n(-c2ccccc2)n1 (stereo unspecified) yielded an INHIBITION of 50.2%.
With CNC(=O)c1cc2c(nc1NCC(C)C)CCN(c1ncccn1)CC2 the INHIBITION was -98.4%.
For Cc1ccc(C(=O)Nc2ccc(S(=O)(=O)/N=C3\CCCN3C)cc2)s1, the INHIBITION was -13.1%.
For CN1CC2(CCN(Cc3cccc(C#N)c3)CC2)CC1=O, the INHIBITION was -15.1%.
In the case of Cc1nc(SC2CCN(c3sccc3C#N)C2=O)oc1C (stereo unspecified), the INHIBITION is reported as -137%.
With COc1cccc(CCC(=O)N2CCCC(c3nncn3C)C2)c1 (stereo unspecified) the INHIBITION was -9.28%.
CN1[C@H](Cn2cncn2)C[C@@H]2CN(Cc3ccsc3)CC[C@@H]21 showed an INHIBITION of 38.2%.
